{"source": "the supplement of paper PMC11417369", "note": "Over roughly 25,000 sequences, “ln(normalized median fluorescence intensity)” has its median near 7.1; the highest 2% begin near 10. This excerpt belongs to a sample that is enriched for the highest values."}
{"system": "PfSIP2 AP2 domain 1 (GST-tagged)", "assay": "gcPBM binding intensity (ln(normalized median fluorescence intensity)); higher = stronger DNA binding", "outline": "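Alexa488 anti-GST antibody, scanned at 488 nm, detected GST-tagged P. falciparum DNA-binding domains that had been expressed in E. coli and incubated for 1 h on an Agilent 4 × 180k array. The array carried primer-extended double-stranded 36-bp intergenic genomic probes and negative controls. Binding intensity is the highest Masliner-normalised natural-log median intensity across replicate spots of either orientation of each probe.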"}
{"sequence": "AATAGTCGTGTGCATACACACCTTAACTATAATATA [CACACA_site6636]", "gcPBM binding intensity (ln)": 7.41}
{"sequence": "ATAACAAAATGAAGAGTGCATTACCAAGTGGGTAAA [GTGCAC_site9450]", "gcPBM binding intensity (ln)": 8.64}
{"sequence": "CATGCCGTTAAATTATGTACTTATTATTTTAATATG [XGTACX_site4209]", "gcPBM binding intensity (ln)": 7.03}
{"sequence": "TTAATCCACAGACACACACACACAAAATAAAATACA [CACACA_site244]", "gcPBM binding intensity (ln)": 7.22}
{"sequence": "ATACTAACATTTTTTTGTACATATAACTATAAAATA [XGTACX_site1033]", "gcPBM binding intensity (ln)": 7.32}
{"sequence": "TTGGGTGCATATATTTGTACACATTATTTCTATTTT [XGTACX_site3688]", "gcPBM binding intensity (ln)": 12}
{"sequence": "TATATATATAAAAGTTGTACAGTGTTTTATATAGTT [XGTACX_site7085]", "gcPBM binding intensity (ln)": 8.13}
{"sequence": "ATTTAAGTAGTACATACACACACATATACAAAAAGA [CACACA_site9317]", "gcPBM binding intensity (ln)": 7.39}
{"sequence": "TTGTATATATTTCCTTGTACGTAATAATTCTTATTG [XGTACX_site3938]", "gcPBM binding intensity (ln)": 7.19}
{"sequence": "AAATACATAACTTAAAATTTGTTCATATCTATACAT [TGCATGCA_negctrl_site249]", "gcPBM binding intensity (ln)": 6.94}
{"sequence": "TTTGGAATATTAATTGTGCACTTAAAAAGTTAATTA", "gcPBM binding intensity (ln)": 10}
{"sequence": "TGTATTAAAAATTTGGTGCAACTTTTACATAATAAT", "gcPBM binding intensity (ln)": 10.5}
{"sequence": "CATAATATGTGGACTTTACACACTTGTTTTAAAATT [CACACA_site819]", "gcPBM binding intensity (ln)": 6.87}
{"sequence": "AATTATTGTGAAGGGAAAACAAAAAAGTTTATAATT [CACACA_negctrl_site1337]", "gcPBM binding intensity (ln)": 6.87}
{"sequence": "CTATTTCAATTTAGTGCACACATTTTAATTTATAAG [CACACA_site2040]", "gcPBM binding intensity (ln)": 10.5}
{"sequence": "CATATAATAAATAATTGTACTTGATATAATATTATG [XGTACX_site3562]", "gcPBM binding intensity (ln)": 6.91}
{"sequence": "AAAATATAAATTCATGTGCACATATATATTTTGTTA [GTGCAC_site9782]", "gcPBM binding intensity (ln)": 8.24}
{"sequence": "GAAAATATTAAATGAAGTACAATATTTATGTTACTT [XGTACX_site8737]", "gcPBM binding intensity (ln)": 6.71}
{"sequence": "AAGAAGAAACGGAAAAGTACAAAGAAGAAATAAGTA [XGTACX_site3680]", "gcPBM binding intensity (ln)": 6.85}
{"sequence": "AGGTTTTCTTAAATAGTGCATTATAACAAAAATAAA", "gcPBM binding intensity (ln)": 9.66}
{"sequence": "TTCTTGTTCCTGAAAGTGCATATAACAAAAATAACA [GTGCAC_site9635]", "gcPBM binding intensity (ln)": 9.52}
{"sequence": "AACAACAACTAATATGCACACATTTAAAAACAAAAT [CACACA_site2440]", "gcPBM binding intensity (ln)": 7.5}
{"sequence": "CTATAATATTAGTGCACACACAAAAATGTACTAAAC [CACACA_site6442]", "gcPBM binding intensity (ln)": 11.3}
{"sequence": "ACATATCGGGTGCATTAACACACATTTATTTGAATA [CACACA_site8736]", "gcPBM binding intensity (ln)": 11.6}
{"sequence": "ATATGAAAGGTGTACACACGCACACCCAAAAAAATA [CACACA_site2911]", "gcPBM binding intensity (ln)": 7.93}
{"sequence": "ATATATAAAAATTAGGTGCATTAAATTAAAATATAT", "gcPBM binding intensity (ln)": 10.3}
{"sequence": "CCATGTAGTGAATAGGTGCATATCAAAAAAAAAAAA", "gcPBM binding intensity (ln)": 11}
{"sequence": "CCCCATATAATGAACACACACACTCCTCATAATTAA [CACACA_site628]", "gcPBM binding intensity (ln)": 7.15}
{"sequence": "AATAATGAAAAATCAAATAACCTAAATTACAACTGT [XGTACX_negctrl_site65]", "gcPBM binding intensity (ln)": 6.91}
{"sequence": "ATATTTATATATAGTAGTACTTTCAATAATTTAAAT [XGTACX_site7276]", "gcPBM binding intensity (ln)": 7.05}
{"sequence": "ATATAAAGTATGTTAGTGCACTTTTTTTTTTTTTTT [GTGCAC_site9419]", "gcPBM binding intensity (ln)": 11.2}
{"sequence": "ATTTATATTAAAAGTGTGCACTTTTTTTTTTTTTTT", "gcPBM binding intensity (ln)": 10.1}
{"sequence": "TTCATTTTATTTTAAGTGCATATTTTTATTTTTTTG", "gcPBM binding intensity (ln)": 8.27}
{"sequence": "TACATATTGATATATACACACAAAAAAATAAATTCT [CACACA_site6198]", "gcPBM binding intensity (ln)": 7}
{"sequence": "AATAATGAATTGAAATGTACATATTTTTATTAATAC [XGTACX_site8899]", "gcPBM binding intensity (ln)": 7.15}
{"sequence": "AAGAACAAATATGAGGTGCAACACAATATATTATTA [GTGCAC_site9965]", "gcPBM binding intensity (ln)": 10.5}
{"sequence": "TTAAAAAAATATAATACACACCAAAAATATGCACAT [CACACA_site5209]", "gcPBM binding intensity (ln)": 9.27}
{"sequence": "TTTTGTTATTTTTTAGTGCATATAAAGGTTGTTAAG", "gcPBM binding intensity (ln)": 8.64}
{"sequence": "ATATAAATTTAATACACACCCAAAAAAAAAAAAAAA [CACACA_site3750]", "gcPBM binding intensity (ln)": 6.89}
{"sequence": "TTAAATTACTAATGTGCACACATACTAACGTTTAAA [CACACA_site3573]", "gcPBM binding intensity (ln)": 9.21}
{"sequence": "TTTTTAATTTTATATACACACATAAAATATATGAAG [CACACA_site3145]", "gcPBM binding intensity (ln)": 7.01}
{"sequence": "CTTTCATATGTTTTAACACACACGCATATATTATAG [CACACA_site7033]", "gcPBM binding intensity (ln)": 7.08}
{"sequence": "GTAGGCATTAAAAAATGTACAAAATATTATGAATTG [XGTACX_site1615]", "gcPBM binding intensity (ln)": 6.85}
{"sequence": "ACCTATGTATATTATACACACTCCAAACTATTATTT [CACACA_site1817]", "gcPBM binding intensity (ln)": 7.19}
{"sequence": "AATATATACCAACATAAATATATATATATATATATA [TGCATGCA_negctrl_site334]", "gcPBM binding intensity (ln)": 9.89}
{"sequence": "AATATATAAACACGTACACACACATATATGTATATA [CACACA_site9168]", "gcPBM binding intensity (ln)": 7.39}
{"sequence": "ATGGAATATTTCATGATTTTTTTAATTTTTTTATTG [XGTACX_negctrl_site55]", "gcPBM binding intensity (ln)": 6.6}
{"sequence": "ATATTTATTTGTTAGTGTACATACATATATATATAT [XGTACX_site1347]", "gcPBM binding intensity (ln)": 9.24}
{"sequence": "ACTTGTTTTCAATGTAAAATACAATTTTCATTTATT [CACACA_negctrl_site435]", "gcPBM binding intensity (ln)": 7.08}
{"sequence": "TTGATTTCATTTTAAGTGCATAACTAATATTATATA [GTGCAC_site9713]", "gcPBM binding intensity (ln)": 8.07}
{"sequence": "AATCAAAGCCCACATACACACACATATATATATATA [CACACA_site7987]", "gcPBM binding intensity (ln)": 9.39}
{"sequence": "GTGTTAATTTTAAATTGTACAAAATTTATATGATTT [XGTACX_site348]", "gcPBM binding intensity (ln)": 7.19}
{"sequence": "GGAAAAAGAAATTAATGTACATGTGGATGTATGAGG [XGTACX_site5468]", "gcPBM binding intensity (ln)": 7.25}
{"sequence": "GTAATTTTATATGGTTGTACATATATATATATATAT [XGTACX_site6659]", "gcPBM binding intensity (ln)": 9.68}
{"sequence": "AATATAAAAAGGCACACACACAAAAAAAAAAAAAAA [CACACA_site896]", "gcPBM binding intensity (ln)": 7.13}
{"sequence": "ATTTTATTTTATTAAGTGCAAAAAAAAAAAAAGAAA", "gcPBM binding intensity (ln)": 8.24}
{"sequence": "AAATAAATAAATATACGTACATATATATAATATATA [XGTACX_site5124]", "gcPBM binding intensity (ln)": 7.23}
{"sequence": "AATACAATTTTTAACACACACACAATAATACAGATA [CACACA_site4823]", "gcPBM binding intensity (ln)": 7.17}
{"sequence": "ATTAATTTTATATATGCACACAAAATATGTTCATAT [CACACA_site9350]", "gcPBM binding intensity (ln)": 7.13}
